Out of some 200,000 compounds screened, about 4,500 (2.2%) were called active. Inconclusive results (about 12%) are left out. Shown is part of a subset that was picked to be rich in actives. Values without a mark were called inactive. Calls come from the whole dose curve; as a rule, active = well fitted inhibition curve with a large enough effect; inconclusive = small, poorly fitted or top-dose-only effect, or effect the other way; inactive = flat fitted curve, though single readings scatter.
Biological target: Cruzipain (Trypanosoma cruzi) (UniProt P25779)
Sequence (P25779 123-467 limits assumed): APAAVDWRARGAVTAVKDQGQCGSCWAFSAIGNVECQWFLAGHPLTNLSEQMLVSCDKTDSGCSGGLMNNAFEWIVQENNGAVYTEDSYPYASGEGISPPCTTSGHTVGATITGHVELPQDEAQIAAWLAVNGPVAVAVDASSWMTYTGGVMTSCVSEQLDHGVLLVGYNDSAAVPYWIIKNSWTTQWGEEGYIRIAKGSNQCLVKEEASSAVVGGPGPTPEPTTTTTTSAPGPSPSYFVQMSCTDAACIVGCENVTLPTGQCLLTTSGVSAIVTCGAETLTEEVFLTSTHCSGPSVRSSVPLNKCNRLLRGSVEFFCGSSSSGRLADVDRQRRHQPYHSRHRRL
Test: qHTS Assay for Promiscuous and Specific Inhibitors of Cruzain (without detergent); note: nearly all actives have a fitted effect of over 40% in size;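 for max response, negative = inhibition: plate controls were enzyme without inhibitor for no effect and buffer without enzyme for full effect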
Details: purified cruzain, Z-FR-AMC fluorescence, no detergent
Method in brief: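 Purified cruzain at 1.5 nM, pre-incubated 15 min with compound at room temperature in 100 mM sodium acetate pH 5.5, 5 mM DTT, 0.00005% Triton X-100. Reaction started with 2 uM Z-FR-AMC; AMC fluorescence increase over 60 s gives rate.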
Potency is the fitted concentration of half-maximal effect.

| Structure (SMILES) | max response, negative = inhibition [%] | Potency |
| --- | --- | --- |
| CCc1ccc(-c2cc(C(=O)NCc3ccco3)c3ccccc3n2)s1 | -8.4 |  |
| CCOC(=O)c1sc(NC(=O)CSc2nc3c(c(=O)n2-c2ccccc2)SCC3)c(C(=O)OCC)c1C | -25.7 |  |
| COc1ccc2cc(CNc3ccc(OC)c(OC)c3)c(=O)n(CC(=O)Nc3ccccc3F)c2c1 | 13.9 |  |
| CCOC(=O)c1cc2sccc2n1Cc1ccc(C#N)cc1 | -11.1 |  |
| COc1ccc(S(=O)(=O)NCc2cccn2Cc2cccc(C)c2)cc1Cl | 6.08 |  |
| COCC(C)n1c(SCc2ccc(C(=O)OC)o2)nc2ccccc2c1=O (stereo unspecified) | 12.5 |  |
| CC(C)=C(NC(=O)c1ccco1)C(=O)NCCc1nc2ccccc2[nH]1 | -27.9 |  |
| O=C(Cc1ccc(Cl)cc1)NCC(c1cccs1)S(=O)(=O)c1ccc(Cl)cc1 (stereo unspecified) | 1.56 |  |
| O=C(COC(=O)/C=C/c1cn(-c2ccccc2)nc1-c1cccnc1)Nc1ccc(Cl)cc1Cl |  | 10 µM (active) |
| Cc1ccc(NC(=O)Cc2ccc(NC(=O)N3CCCCc4ccccc43)cc2)cc1 | 16.9 |  |
| CNC(=S)N/N=C/c1ccc(OCc2ccccc2)c(Br)c1 |  | 25.1 µM (active) |
| Cc1ccc2nc(/C(C#N)=C/c3ccc(-c4ccc(C(=O)OC(C)C)cc4)o3)[nH]c2c1 |  | 12.6 µM (active) |
| c1ccc2sc(SCCSc3nc4ccccc4s3)nc2c1 | -3.12 |  |
| COc1ccc2oc(-c3ccc(C)c(NC(=O)c4sc5ccccc5c4Cl)c3)nc2c1 | -7.77 |  |
| COc1ccc(S(=O)(=O)c2c(Nc3cccc(Cl)c3)sc(C(=O)c3ccccc3)c2N)cc1 |  | 3.98 µM (active) |
| C=C1c2cc(CC)ccc2NC(=O)N1c1ccc(C)cc1 | -5.5 |  |
| O=C(CC(NCc1cccnc1)C(=O)O)Nc1ccc(O)cc1 (stereo unspecified) | 7.85 |  |
| CCc1nnc(NC(=O)c2cccs2)s1 | -8.43 |  |
| CCCSc1ncc(Cl)c(C(=O)Nc2sc3c(c2C(=O)NCCOC)CCCC3)n1 | -6.84 |  |

| Structure (SMILES) | max response, negative = inhibition [%] | Potency |
| --- | --- | --- |
| Cc1ccccc1CNC(=O)CCc1cn(Cc2ccccc2C)c2ccccc12 | 0.523 |  |
| Cc1ccc(Nc2nnc(SCc3ccccc3)s2)cc1 | -12.9 |  |
| CC(C)(C)C(=O)c1cnc(Nc2ccccc2)s1 | -10.8 |  |
| COc1ccc([N+](=O)[O-])cc1NC(=O)CCc1ccccc1 | -3.31 |  |
| CCOC(=O)c1ccc(NC(=O)C2CCN(S(=O)(=O)c3ccc4c(c3)CCCC(=O)N4)CC2)cc1 | 1.28 |  |
| Cc1ccc(-n2c(/C=C/c3cccc(C(F)(F)F)c3)nc3ccccc3c2=O)cc1 | -0.135 |  |
| COc1ccc([N+](=O)[O-])cc1C1NN=C(c2cccc3ccccc23)S1 (stereo unspecified) |  | 7.94 µM (active) |
| COC(=O)CN(C(=S)Nc1ccc(Cl)cc1)C1CC(=O)N(c2ccc(OC)cc2)C1=O (stereo unspecified) | -5.17 |  |
| O=C1CN(C(=O)Nc2ccccc2C(F)(F)F)C(c2ccccc2)c2c(sc3c2CCCC3)N1 (stereo unspecified) | -8.71 |  |
| CC(=O)Nc1ccc(NC(=O)CCCc2nc(-c3ccc(C(C)(C)C)cc3)no2)cc1 | -10.5 |  |
| COc1cc(Br)cc2cc(S(=O)(=O)c3ccccc3)c(=O)oc12 | -12.9 |  |
| O=[N+]([O-])c1ccc(N2CCN(S(=O)(=O)c3ccc4ccccc4c3)CC2)cc1NCc1ccco1 |  | 7.94 µM (active) |
| CC(C)Nc1nnc(SCC(=O)c2c[nH]c3ccccc23)s1 | -13.7 |  |
| Cc1ccccc1NC(=O)Cn1c(=O)n(CCc2ccccc2)c(=O)c2ccccc21 | -10.6 |  |
| O=C1OC(/C=C/c2ccccc2)=NC/1=C/c1ccco1 |  | 3.16 µM (active) |
| O=C(CCc1nc2ccccc2c(=O)[nH]1)OCC(=O)c1cccc(Cl)c1 | -3.88 |  |
| O=C(Nc1ccc2c(c1)OCO2)c1cc(-c2cccc(Cl)c2)on1 | -7.12 |  |
| COc1ccc(CCNc2nc3c(-c4cccc(F)c4)nnn3c3ccccc23)cc1OC | 16.6 |  |
| CCOC(=O)c1c(NC(=O)/C=C/c2ccc(OC)cc2)sc2c1CCC(C)C2 (stereo unspecified) | -18.7 |  |

| Structure (SMILES) | max response, negative = inhibition [%] | Potency |
| --- | --- | --- |
| N#Cc1ccc(-c2ccc(F)cc2)nc1Sc1ccccc1 | -27.2 |  |
| COc1ccc(NC(=S)NCc2cccs2)c(OC)c1 | 1.46 |  |
| Clc1ccccc1SCc1nc2ccccc2[nH]1 | -0.47 |  |
| O=C(c1ccc2c(c1)N(Cc1ccccc1)C(=O)c1ccccc1S2(=O)=O)N1CCC(Cc2ccccc2)CC1 | 1.2 |  |
| Cc1ccc(-c2nc(CS(=O)(=O)CC(=O)NCc3ccccc3Cl)c(C)o2)cc1 | -2.75 |  |
| CC(C)(C)n1nnnc1C(c1ccc(Cl)cc1)N1CCSCC1 (stereo unspecified) | -17.6 |  |
| Cc1[nH]c2ccccc2c1C(=O)COC(=O)C(C)C | 3.26 |  |
| CC(=O)Nc1ccc(NC(=O)c2cc3sccc3n2Cc2ccc(F)cc2)cc1 | 23.5 |  |
| CCOC(=O)c1c(SCC(=O)Nc2cccc(C)c2C)nc(=O)[nH]c1C | 4.55 |  |
| c1ccc(CSc2nnc(-c3ccco3)c(-c3ccco3)n2)cc1 |  | 15.8 µM (active) |
| Cc1ccc(-c2nc3ccccc3[nH]2)cc1N | 0.934 |  |
| CCOC(=O)c1cc2c(=O)n3ccccc3nc2n(CCCOC)c1=NC(=O)C(C)(C)Oc1ccc(Cl)cc1 | 4 |  |
| O=C(Nc1ccc2c(c1)OCO2)c1ccc(N2C(=O)c3ccccc3C2=O)cc1 |  | 6.31 µM (active) |
| Cc1csc2nc(COC(=O)c3ccccc3NC(=O)c3ccccc3Cl)cc(=O)n12 | -1.98 |  |
| COc1ccccc1CN1CCC(CNC(=O)c2cnn(-c3cccc(Cl)c3)c2C2CCN(C(=O)OC(C)(C)C)CC2)CC1 | 4.5 |  |
| Cc1ccc(N/C=C/C(=O)c2ccccc2)cc1C | -22.6 |  |
| COc1ccc(S(=O)(=O)Nc2ccc3c(c2)OCO3)cc1Cl |  | 15.8 µM (active) |
| CCOc1ccc(Nc2nc3c(S(=O)(=O)c4cccc(Cl)c4)nnn3c3ccsc23)cc1 | 3.27 |  |
